# Experimental data from the supplement of paper PMC8728848.
# About 410 targets per protein were measured; listed, in parts, are those with the strongest signals and a random draw of the rest.
# Columns and labels:
# Test in all cases: glycan array binding signal (z-score within array); higher = stronger binding
# Conditions in all cases: glycan notation: IUPAC condensed, linker removed
# Fuc(a1-2)Gal = molecular target: Fuc(a1-2)Gal
# Outline: (§1)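 From the Consortium for Functional Glycomics database, 3228 arrays were curated, keeping only those whose protein sequence was available. Binding is given as a within-array Z-score averaged across arrays sharing a protein sequence and across linkers. Negative Z-scores can be read as non-binding.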
# [1] = molecular target: Fuc(a1-2)Gal(b1-3)GlcNAc(b1-3)[Fuc(a1-2)Gal(b1-3)GlcNAc(b1-6)]GalNAc
# Outline: as §1
# [2] = molecular target: Fuc(a1-2)Gal(b1-3)[Fuc(a1-4)]GlcNAc(b1-2)Man(a1-3)[Fuc(a1-2)Gal(b1-3)[Fuc(a1-4)]GlcNAc(b1-2)Man(a1-6)]Man(b1-4)GlcNAc(b1-4)[Fuc(a1-6)]GlcNAc(b1-4)[Fuc(a1-6)]GlcNAc
# Outline: as §1
# [3] = molecular target: Fuc(a1-2)Gal(b1-4)GlcNAc(b1-2)Man(a1-3)[Fuc(a1-2)Gal(b1-4)GlcNAc(b1-2)Man(a1-6)]Man(b1-4)GlcNAc(b1-4)GlcNAc
# Outline: as §1
# [4] = molecular target: Fuc(a1-2)Gal(b1-4)GlcNAc(b1-6)GalNAc
# Outline: as §1
# Fuc(a1-2)Gal6S(b1-4)Glc = molecular target: Fuc(a1-2)Gal6S(b1-4)Glc
# Outline: as §1
# [5] = molecular target: Fuc(a1-2)[Gal(a1-3)]Gal(b1-4)[Fuc(a1-3)]GlcNAc(b1-3)GalNAc
# Outline: as §1
# [6] = molecular target: Fuc(a1-2)[GalNAc(a1-3)]Gal(b1-4)GlcNAc(b1-2)Man(a1-3)[Fuc(a1-2)[GalNAc(a1-3)]Gal(b1-4)GlcNAc(b1-2)Man(a1-6)]Man(b1-4)GlcNAc(b1-4)[Fuc(a1-6)]GlcNAc
# Outline: as §1
# [7] = molecular target: Fuc(a1-2)[GalNAc(a1-3)]Gal(b1-4)[Fuc(a1-3)]GlcNAc(b1-3)GalNAc
# Outline: as §1
# [8] = molecular target: Fuc(a1-3)[GalNAc(b1-4)]GlcNAc
# Outline: as §1
# [9] = molecular target: Fuc(a1-3)[GalNAc(b1-4)]GlcNAc6S
# Outline: as §1
# Gal(a1-2)Gal = molecular target: Gal(a1-2)Gal
# Outline: as §1
# [10] = molecular target: Gal(a1-3)Gal(b1-4)GlcNAc(b1-6)GalNAc
# Outline: as §1
# [11] = molecular target: Gal(b1-3)GalNAc(b1-4)[Neu5Ac(a2-3)]Gal(b1-4)Glc
# Outline: as §1
# [12] = molecular target: Gal(b1-3)GlcNAc(b1-2)[Gal(b1-3)GlcNAc(b1-6)]Man(a1-6)[Gal(b1-3)GlcNAc(b1-2)Man(a1-3)]Man(b1-4)GlcNAc(b1-4)GlcNAc
# Outline: as §1
# [13] = molecular target: Gal(b1-3)GlcNAc(b1-3)Gal(b1-4)GlcNAc(b1-2)Man(a1-3)[Gal(b1-3)GlcNAc(b1-3)Gal(b1-4)GlcNAc(b1-2)Man(a1-6)]Man(b1-4)GlcNAc(b1-4)GlcNAc
# Outline: as §1
# [14] = molecular target: Gal(b1-3)GlcNAc(b1-3)Gal(b1-4)[Fuc(a1-3)]GlcNAc(b1-6)[Gal(b1-3)GlcNAc(b1-3)]Gal(b1-4)Glc
# Outline: as §1
# [15] = molecular target: Gal(b1-3)GlcNAc(b1-6)GalNAc
# Outline: as §1
# [16] = molecular target: Gal(b1-3)[Neu5Ac(a2-6)]GalNAc
# Outline: as §1
# [17] = molecular target: Gal(b1-4)GalNAc(a1-3)[Fuc(a1-2)]Gal(b1-4)GlcNAc
# Outline: as §1
# [18] = molecular target: Gal(b1-4)GlcNAc(b1-2)Man(a1-3)[Gal(b1-4)GlcNAc(b1-2)Man(a1-6)][GlcNAc(b1-4)]Man(b1-4)GlcNAc(b1-4)[Fuc(a1-6)]GlcNAc
# Outline: as §1
# [19] = molecular target: Gal(b1-4)GlcNAc(b1-2)[Gal(b1-4)GlcNAc(b1-4)]Man(a1-3)[Gal(b1-4)GlcNAc(b1-2)Man(a1-6)]Man(b1-4)GlcNAc(b1-4)GlcNAc
# Outline: as §1
# Gal3S(b1-4)GlcNAc = molecular target: Gal3S(b1-4)GlcNAc
# Outline: as §1
# [20] = molecular target: Gal3S(b1-4)[Fuc(a1-3)]GlcNAc
# Outline: as §1
# Gal3S6S(b1-4)GlcNAc6S = molecular target: Gal3S6S(b1-4)GlcNAc6S
# Outline: as §1
# Gal4S6S(b1-4)GlcNAc = molecular target: Gal4S6S(b1-4)GlcNAc
# Outline: as §1
# GalNAc(b1-4)Gal(b1-4)Glc = molecular target: GalNAc(b1-4)Gal(b1-4)Glc
# Outline: as §1
# GalNAc(b1-4)GlcNAc = molecular target: GalNAc(b1-4)GlcNAc
# Outline: as §1
# [21] = molecular target: Glc(a1-4)Glc(a1-4)Glc(a1-4)Glc
# Outline: as §1
# Glc(a1-6)Glc(a1-6)Glc = molecular target: Glc(a1-6)Glc(a1-6)Glc
# Outline: as §1
# [22] = molecular target: Glc(a1-6)Glc(a1-6)Glc(a1-6)Glc
# Outline: as §1
# [23] = molecular target: GlcNAc(b1-3)Gal(b1-4)GlcNAc(b1-3)Gal(b1-4)GlcNAc
# Outline: as §1
# [24] = molecular target: GlcNAc(b1-3)Gal(b1-4)GlcNAc(b1-3)Gal(b1-4)GlcNAc(b1-3)Gal(b1-4)GlcNAc(b1-2)Man(a1-3)[GlcNAc(b1-3)Gal(b1-4)GlcNAc(b1-3)Gal(b1-4)GlcNAc(b1-3)Gal(b1-4)GlcNAc(b1-2)Man(a1-6)]Man(b1-4)GlcNAc(b1-4)GlcNAc
# Outline: as §1
# [25] = molecular target: GlcNAc(b1-3)[GlcNAc(b1-4)][GlcNAc(b1-6)]GlcNAc
# Outline: as §1
# Man(a1-3)[Man(a1-6)]Man = molecular target: Man(a1-3)[Man(a1-6)]Man
# Outline: as §1
# [26] = molecular target: Man(a1-3)[Man(a1-6)]Man(a1-6)[Man(a1-3)]Man
# Outline: as §1
# [27] = molecular target: Man(a1-3)[Man(a1-6)]Man(b1-4)GlcNAc(b1-4)[Fuc(a1-6)]GlcNAc
# Outline: as §1
# Man(a1-6)Man = molecular target: Man(a1-6)Man
# Outline: as §1
# [28] = molecular target: Neu5Ac(a2-3)Gal(b1-3)GlcNAc(b1-2)Man(a1-3)[Neu5Ac(a2-3)Gal(b1-3)GlcNAc(b1-2)Man(a1-6)]Man(b1-4)GlcNAc(b1-4)GlcNAc
# Outline: as §1
# [29] = molecular target: Neu5Ac(a2-3)Gal(b1-4)GlcNAc(b1-2)Man
# Outline: as §1
# [30] = molecular target: Neu5Ac(a2-3)Gal(b1-4)GlcNAc(b1-2)Man(a1-3)[GlcNAc(b1-4)][Neu5Ac(a2-3)Gal(b1-4)GlcNAc(b1-2)Man(a1-6)]Man(b1-4)GlcNAc(b1-4)GlcNAc
# Outline: as §1
# [31] = molecular target: Neu5Ac(a2-3)Gal(b1-4)GlcNAc(b1-2)Man(a1-3)[Neu5Ac(a2-3)Gal(b1-4)GlcNAc(b1-2)Man(a1-6)]Man(b1-4)GlcNAc(b1-4)[Fuc(a1-6)]GlcNAc
# Outline: as §1
# [32] = molecular target: Neu5Ac(a2-3)Gal(b1-4)GlcNAc(b1-3)Gal
# Outline: as §1
# [33] = molecular target: Neu5Ac(a2-3)Gal(b1-4)GlcNAc(b1-3)Gal(b1-4)GlcNAc(b1-3)Gal(b1-4)GlcNAc(b1-2)Man(a1-3)[Neu5Ac(a2-3)Gal(b1-4)GlcNAc(b1-3)Gal(b1-4)GlcNAc(b1-3)Gal(b1-4)GlcNAc(b1-2)Man(a1-6)]GalNAc
# Outline: as §1
# [34] = molecular target: Neu5Ac(a2-3)Gal(b1-4)[Fuc(a1-3)]GlcNAc6S
# Outline: as §1
# [35] = molecular target: Neu5Ac(a2-3)[GalNAc(b1-4)]Gal(b1-4)Glc
# Outline: as §1
# [36] = molecular target: Neu5Ac(a2-6)Gal(b1-4)GlcNAc(b1-2)Man(a1-6)[GlcNAc(b1-2)Man(a1-3)]Man(b1-4)GlcNAc(b1-4)GlcNAc
# Outline: as §1
# [37] = molecular target: Neu5Ac(a2-6)Gal(b1-4)GlcNAc(b1-3)Gal(b1-4)GlcNAc(b1-3)Gal(b1-4)GlcNAc(b1-2)Man(a1-3)[Neu5Ac(a2-6)Gal(b1-4)GlcNAc(b1-3)Gal(b1-4)GlcNAc(b1-3)Gal(b1-4)GlcNAc(b1-2)Man(a1-6)]GalNAc
# Outline: as §1
# [38] = molecular target: Neu5Ac(a2-6)Gal(b1-4)GlcNAc(b1-3)Gal(b1-4)GlcNAc(b1-6)[Gal(b1-3)]GalNAc
# Outline: as §1
# [39] = molecular target: Neu5Ac(a2-6)Gal(b1-4)GlcNAc(b1-3)[Neu5Ac(a2-6)Gal(b1-4)GlcNAc(b1-6)]GalNAc
# Outline: as §1
# [40] = molecular target: Neu5Gc(a2-8)Neu5Gc(a2-3)Gal(b1-4)GlcNAc(b1-3)Gal(b1-4)GlcNAc
# Outline: as §1
# [41] = molecular target: Neu5Gc(a2-8)Neu5Gc(a2-6)Gal(b1-4)GlcNAc
# Outline: as §1
binder,measurement,setting,value
Clone730PsrP (Streptococcus pneumoniae) (protein) MDHHHHHHHHHHASENLYFQGAMVVGSQTAAATEATAKKVEEDRKKPASDYVASVTNVNLQSYAKRRKRSVDSIEQLLASIKNAAVFSGNTIVNGAPAINASLNIAKSETKVYTGEGVDSVYRVPIYYKLKVTNDGSKLTFTYTVTYVNPKTNDLGNISSMRPGYSIYNSGTSTQTMLTLGSDLGKPSGVKNYITDKNGRQVLSYNTSTMTTQGSGYTWGNGAQMNGFFAKKGYGLTSSWTVPITGTDTSFTFTPYAARTDRIGINYFNGGGKVVESSTT,glycan array binding signal (z-score),Fuc(a1-2)Gal,0.412
same,glycan array binding signal (z-score),[1],1.96
same,glycan array binding signal (z-score),[2],-0.364
same,glycan array binding signal (z-score),[3],-0.472
same,glycan array binding signal (z-score),[4],1.79
same,glycan array binding signal (z-score),Fuc(a1-2)Gal6S(b1-4)Glc,-0.11
same,glycan array binding signal (z-score),[5],-0.513
same,glycan array binding signal (z-score),[6],2.17
same,glycan array binding signal (z-score),[7],0.059
same,glycan array binding signal (z-score),[8],0.389
same,glycan array binding signal (z-score),[9],0.499
same,glycan array binding signal (z-score),Gal(a1-2)Gal,-0.461
same,glycan array binding signal (z-score),[10],-0.459
same,glycan array binding signal (z-score),[11],2.82
same,glycan array binding signal (z-score),[12],19.3
same,glycan array binding signal (z-score),[13],-0.281
same,glycan array binding signal (z-score),[14],-0.518
same,glycan array binding signal (z-score),[15],-0.605
same,glycan array binding signal (z-score),[16],-0.508
same,glycan array binding signal (z-score),[17],-0.441
same,glycan array binding signal (z-score),[18],-0.249
same,glycan array binding signal (z-score),[19],-0.616
same,glycan array binding signal (z-score),Gal3S(b1-4)GlcNAc,0.189
same,glycan array binding signal (z-score),[20],0.82
same,glycan array binding signal (z-score),Gal3S6S(b1-4)GlcNAc6S,-0.38
same,glycan array binding signal (z-score),Gal4S6S(b1-4)GlcNAc,-0.324
same,glycan array binding signal (z-score),GalNAc(b1-4)Gal(b1-4)Glc,1.39
same,glycan array binding signal (z-score),GalNAc(b1-4)GlcNAc,0.829
same,glycan array binding signal (z-score),[21],2.03
same,glycan array binding signal (z-score),Glc(a1-6)Glc(a1-6)Glc,-0.273
same,glycan array binding signal (z-score),[22],2.73
same,glycan array binding signal (z-score),[23],-0.488
same,glycan array binding signal (z-score),[24],-0.481
same,glycan array binding signal (z-score),[25],-0.013
same,glycan array binding signal (z-score),Man(a1-3)[Man(a1-6)]Man,0.888
same,glycan array binding signal (z-score),[26],2.14
same,glycan array binding signal (z-score),[27],-0.591
same,glycan array binding signal (z-score),Man(a1-6)Man,3.24
same,glycan array binding signal (z-score),[28],0.657
same,glycan array binding signal (z-score),[29],1.83
same,glycan array binding signal (z-score),[30],-0.507
same,glycan array binding signal (z-score),[31],-0.658
same,glycan array binding signal (z-score),[32],-0.586
same,glycan array binding signal (z-score),[33],1.38
same,glycan array binding signal (z-score),[34],1.98
same,glycan array binding signal (z-score),[35],-0.647
same,glycan array binding signal (z-score),[36],-0.372
same,glycan array binding signal (z-score),[37],0.355
same,glycan array binding signal (z-score),[38],-0.382
same,glycan array binding signal (z-score),[39],-0.567
same,glycan array binding signal (z-score),[40],-0.565
same,glycan array binding signal (z-score),[41],-0.41
